{"source": "PubChem BioAssay (NCATS)", "key": {"[1]": {"molecular_target": "Guanine nucleotide-binding protein G(i) subunit alpha-1 (Homo sapiens) (UniProt P63096)", "sequence (P63096 whole entry, looked up)": "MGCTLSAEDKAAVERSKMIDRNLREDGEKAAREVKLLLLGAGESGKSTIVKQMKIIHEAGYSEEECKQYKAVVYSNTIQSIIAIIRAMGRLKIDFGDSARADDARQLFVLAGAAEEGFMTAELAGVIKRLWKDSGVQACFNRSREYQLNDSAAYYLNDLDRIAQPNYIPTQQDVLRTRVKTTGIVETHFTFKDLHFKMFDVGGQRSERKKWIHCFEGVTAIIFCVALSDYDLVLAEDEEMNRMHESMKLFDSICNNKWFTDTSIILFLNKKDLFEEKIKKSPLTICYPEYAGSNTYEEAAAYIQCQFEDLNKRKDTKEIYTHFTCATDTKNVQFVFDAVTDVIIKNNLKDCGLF", "assay": "qHTS Assay for Inhibitors of RGS12 GoLoco Motif Activity (Green Fluorophore) (AID 879);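 note: negative values mean loss of peptide binding seen as reduced polarization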", "in_short": "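Fluorescence polarization assay: 50 nM Gαi1 with 10 nM FITC-labeled RGS12 GoLoco peptide in 10 mM Tris pH 7.5, 150 mM NaCl, 0.1 mM GDP, 0.05% NP40, 10 min at room temperature with compound.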"}, "[2]": {"assay": "qHTS Assay for Identification of Small Molecule Antagonists for NFkB Signaling Pathway (AID 895; active = well fitted inhibition curve with a large enough effect in the signal ratio, with a control signal flat, not every such curve was filed as active; the % refers to the signal ratio; note: potency is the fitted concentration of half-maximal effect)", "in_short": "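NFkB-bla ME-180 cervical carcinoma cells with beta-lactamase reporter under NFkB response element; compounds added, then TNF alpha at 10 pM final (EC50), 5 h at 37 C. LiveBLAzer substrate 2 h, room temperature; emission 460/530 nm at 405 nm excitation.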"}, "[3]": {"molecular_target": "Pyruvate kinase (Leishmania mexicana) (UniProt Q27686)", "assay": "qHTS Validation Assay for Inhibitors of Leishmania Mexicana Pyruvate Kinase (AID 945)", "in_short": "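Compounds are tested as eight-point concentration series. Reactions contain 0.2 nM LmPYK E451W, 0.5 mM PEP, 0.1 mM ADP, 7 mM MgCl2 and 50 mM KCl at pH 7.2, run 1 h at room temperature, then read by PKLight luminescence.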"}, "[4]": {"molecular_target": "Pyruvate kinase PKM (Homo sapiens) (UniProt P14618)", "sequence (P14618 whole entry, looked up)": "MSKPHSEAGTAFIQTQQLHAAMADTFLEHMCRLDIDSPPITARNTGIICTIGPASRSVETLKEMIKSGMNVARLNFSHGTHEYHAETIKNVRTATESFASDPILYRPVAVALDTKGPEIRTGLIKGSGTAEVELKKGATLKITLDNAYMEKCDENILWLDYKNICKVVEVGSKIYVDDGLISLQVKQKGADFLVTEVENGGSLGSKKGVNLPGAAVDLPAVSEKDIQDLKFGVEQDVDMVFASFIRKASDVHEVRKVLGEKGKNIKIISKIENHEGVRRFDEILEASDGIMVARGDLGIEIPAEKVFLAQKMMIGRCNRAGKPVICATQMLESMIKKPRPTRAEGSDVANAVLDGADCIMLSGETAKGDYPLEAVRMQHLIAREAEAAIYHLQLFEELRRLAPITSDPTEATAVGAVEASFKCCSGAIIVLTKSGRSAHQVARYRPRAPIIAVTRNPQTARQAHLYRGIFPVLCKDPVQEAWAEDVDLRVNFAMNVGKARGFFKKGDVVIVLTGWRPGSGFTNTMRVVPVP", "assay": "qHTS Assay for Activators of Human Muscle Pyruvate Kinase (AID 954; active = well fitted curve in the direction sought with a large enough effect, not every such curve was filed as active)", "in_short": "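Purified human PKM2 (0.1 nM) with 0.5 mM PEP (Km) and 0.1 mM ADP in 50 mM imidazole pH 7.2, KCl, MgCl2, 1 h at room temperature; ATP formed read by coupled luciferase luminescence. Normalized to no-enzyme/110 uM thiadiazolimine inhibition; 0.3 nM enzyme column for activation.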"}, "[5]": {"molecular_target": "Alpha-galactosidase A (Homo sapiens) (UniProt P06280)", "sequence (P06280 whole entry, looked up)": "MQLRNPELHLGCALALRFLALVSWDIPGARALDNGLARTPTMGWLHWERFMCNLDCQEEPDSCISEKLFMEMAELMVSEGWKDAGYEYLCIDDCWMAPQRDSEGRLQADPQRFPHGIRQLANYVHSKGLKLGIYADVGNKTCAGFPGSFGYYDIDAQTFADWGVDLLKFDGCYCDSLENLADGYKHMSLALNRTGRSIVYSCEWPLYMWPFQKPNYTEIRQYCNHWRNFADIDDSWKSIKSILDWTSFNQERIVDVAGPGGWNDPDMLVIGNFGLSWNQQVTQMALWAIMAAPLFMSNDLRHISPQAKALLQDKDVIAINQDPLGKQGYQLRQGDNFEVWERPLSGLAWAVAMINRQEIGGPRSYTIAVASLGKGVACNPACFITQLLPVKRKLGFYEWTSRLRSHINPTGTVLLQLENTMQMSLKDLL", "assay": "Counterscreen for Glucocerebrosidase Inhibitors: qHTS Assay for Human alpha-Galactosidase at pH 4.5 (AID 992)", "in_short": "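Human enzyme (2 nM) with 80 uM 4-methylumbelliferyl alpha-D-galactopyranoside in 50 mM citric acid, 0.005% Tween-20, pH 4.5, 20 min at room temperature. Compounds 0.7 nM–77 uM; fluorescence Ex 365/Em 440 after pH 10 stop; AC50 from Hill fits.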"}, "[6]": {"molecular_target": "alpha-glucosidase (Oryza sativa, rice) (UniProt Q653V4)", "assay": "Counterscreen for Glucocerebrosidase Inhibitors: qHTS Assay for Rice alpha-Glucosidase at pH 5.0 (AID 997)", "in_short": "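Rice alpha-glucosidase (4 nM final) with 400 uM 4-methylumbelliferyl-alpha-D-glucopyranoside in citrate buffer pH 5.0, 20 min at room temperature, stopped at pH 10; fluorescence 365/440 nm, compounds 0.7 nM–77 uM, AC50 from Hill fits.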"}, "[7]": {"molecular_target": "Alpha-galactosidase (Coffea arabica) (UniProt Q42656)", "assay": "Counterscreen for Glucocerebrosidase Inhibitors: qHTS Assay for Coffee Bean alpha-Galactosidase at pH 5.9 (AID 998)", "in_short": "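Green coffee bean enzyme (2 nM final) was incubated with compounds (0.7 nM–77 uM) and 4-methylumbelliferyl alpha-D-galactopyranoside (80 uM) in citrate buffer pH 5.9, 20 min at room temperature. High-pH stop; fluorescence 365/440 nm; AC50 from Hill fits.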"}, "[8]": {"molecular_target": "Thyrotropin receptor (Homo sapiens) (UniProt P16473)", "sequence (P16473 whole entry, looked up)": "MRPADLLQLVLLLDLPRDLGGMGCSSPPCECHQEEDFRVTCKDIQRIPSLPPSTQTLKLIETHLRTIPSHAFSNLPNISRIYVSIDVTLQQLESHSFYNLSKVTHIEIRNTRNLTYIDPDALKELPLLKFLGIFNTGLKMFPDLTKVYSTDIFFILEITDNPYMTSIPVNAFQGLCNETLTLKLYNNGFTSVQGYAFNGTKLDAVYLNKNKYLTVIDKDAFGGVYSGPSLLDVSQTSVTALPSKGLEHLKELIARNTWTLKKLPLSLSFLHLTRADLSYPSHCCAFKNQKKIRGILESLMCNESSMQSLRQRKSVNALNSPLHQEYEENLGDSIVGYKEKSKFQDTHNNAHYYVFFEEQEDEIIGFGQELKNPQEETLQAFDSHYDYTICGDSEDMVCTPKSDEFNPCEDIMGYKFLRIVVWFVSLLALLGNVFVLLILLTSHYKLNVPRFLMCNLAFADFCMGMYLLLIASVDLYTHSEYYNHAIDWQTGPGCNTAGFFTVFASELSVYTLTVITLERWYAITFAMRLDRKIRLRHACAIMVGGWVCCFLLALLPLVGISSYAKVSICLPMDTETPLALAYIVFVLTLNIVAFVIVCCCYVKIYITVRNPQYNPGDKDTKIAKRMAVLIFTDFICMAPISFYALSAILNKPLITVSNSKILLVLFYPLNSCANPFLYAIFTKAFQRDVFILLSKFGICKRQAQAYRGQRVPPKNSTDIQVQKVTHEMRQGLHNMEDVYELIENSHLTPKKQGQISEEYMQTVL", "assay": "qHTS Assay for Antagonists of the Thyroid Stimulating Hormone Receptor (AID 488980); note: series mostly up to about 58 µM", "in_short": "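TSHR-HEK293 cells; 70 uM RO 20-1724 PDE inhibitor; compound + EC80 TSH (4 nM final); anti-cAMP cryptate antibody/cAMP-d2 in lysis buffer, 30 min RT; HTRF 665/620 nm read.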"}, "[9]": {"molecular_target": "Rap guanine nucleotide exchange factor 3 (Homo sapiens) (UniProt O95398)", "sequence (O95398 whole entry, looked up)": "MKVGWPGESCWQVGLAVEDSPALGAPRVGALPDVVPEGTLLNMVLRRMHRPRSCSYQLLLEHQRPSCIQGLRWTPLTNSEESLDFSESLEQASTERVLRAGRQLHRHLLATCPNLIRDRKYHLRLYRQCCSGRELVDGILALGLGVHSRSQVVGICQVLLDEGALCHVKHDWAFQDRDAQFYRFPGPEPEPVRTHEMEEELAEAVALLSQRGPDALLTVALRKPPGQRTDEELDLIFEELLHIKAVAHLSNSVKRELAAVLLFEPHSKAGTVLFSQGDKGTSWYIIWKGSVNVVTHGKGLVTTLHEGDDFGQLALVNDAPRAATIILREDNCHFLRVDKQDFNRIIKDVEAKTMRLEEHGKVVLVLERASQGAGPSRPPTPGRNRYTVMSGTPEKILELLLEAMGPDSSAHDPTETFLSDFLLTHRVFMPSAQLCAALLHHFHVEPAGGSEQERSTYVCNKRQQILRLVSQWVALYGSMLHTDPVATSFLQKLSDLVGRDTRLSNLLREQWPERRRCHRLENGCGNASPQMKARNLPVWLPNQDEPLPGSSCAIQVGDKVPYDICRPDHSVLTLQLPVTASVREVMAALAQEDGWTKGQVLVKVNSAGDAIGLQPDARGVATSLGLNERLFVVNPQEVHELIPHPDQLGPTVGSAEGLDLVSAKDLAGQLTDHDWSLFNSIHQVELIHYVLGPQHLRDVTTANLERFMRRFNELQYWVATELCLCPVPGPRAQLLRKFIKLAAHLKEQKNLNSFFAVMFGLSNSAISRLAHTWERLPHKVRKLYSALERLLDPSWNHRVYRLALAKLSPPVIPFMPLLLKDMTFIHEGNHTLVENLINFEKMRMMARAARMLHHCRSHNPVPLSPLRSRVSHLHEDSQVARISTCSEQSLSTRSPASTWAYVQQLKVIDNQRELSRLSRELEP", "assay": "Counterscreen qHTS for antagonist of cAMP-regulated guanine nucleotide exchange factor 3 (EPAC1) (AID 1645888)", "in_short": "(§1)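 Measured: fluorescence of BODIPY-GDP bound to Rap1B, which falls as exchange proceeds. Conditions include 50 uM competing GDP, 5 and 30 min reads, and a later cAMP challenge for antagonist detection.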"}, "[10]": {"molecular_target": "Rap guanine nucleotide exchange factor 3 (Homo sapiens) (UniProt O95398)", "assay": "Counterscreen qHTS for agonist of cAMP-regulated guanine nucleotide exchange factor 3 (EPAC1) (AID 1645889)", "in_short": "as §1"}, "[11]": {"assay": "MultiTox-Fluor Cytotoxicity Assay - LYMP1-003 - Dead Cells (AID 961)", "in_short": "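LYMP1-003 human lymphoblastoid cells (2500/well) exposed to compound 16 h at 37 C in complete medium; dead-cell protease read with bis-AAF-R110 fluorescence (Ex/Em 485/520) after 60 min at room temperature. Normalized to DMSO and 15 uM tetraoctylammonium bromide; AC50 from Hill fit.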"}, "[12]": {"assay": "Cell Viability - LYMP2-013 (AID 970)", "in_short": "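Acute toxicity was measured in human lymphoblastoid cells (2500/well) exposed to compound titrations for 24 hr, with ATP luminescence (CellTiter-Glo) as read-out and AC50 fitted by Hill equation.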"}, "[13]": {"molecular_target": "Estrogen receptor (Homo sapiens) (UniProt P03372)", "sequence (P03372 whole entry, looked up)": "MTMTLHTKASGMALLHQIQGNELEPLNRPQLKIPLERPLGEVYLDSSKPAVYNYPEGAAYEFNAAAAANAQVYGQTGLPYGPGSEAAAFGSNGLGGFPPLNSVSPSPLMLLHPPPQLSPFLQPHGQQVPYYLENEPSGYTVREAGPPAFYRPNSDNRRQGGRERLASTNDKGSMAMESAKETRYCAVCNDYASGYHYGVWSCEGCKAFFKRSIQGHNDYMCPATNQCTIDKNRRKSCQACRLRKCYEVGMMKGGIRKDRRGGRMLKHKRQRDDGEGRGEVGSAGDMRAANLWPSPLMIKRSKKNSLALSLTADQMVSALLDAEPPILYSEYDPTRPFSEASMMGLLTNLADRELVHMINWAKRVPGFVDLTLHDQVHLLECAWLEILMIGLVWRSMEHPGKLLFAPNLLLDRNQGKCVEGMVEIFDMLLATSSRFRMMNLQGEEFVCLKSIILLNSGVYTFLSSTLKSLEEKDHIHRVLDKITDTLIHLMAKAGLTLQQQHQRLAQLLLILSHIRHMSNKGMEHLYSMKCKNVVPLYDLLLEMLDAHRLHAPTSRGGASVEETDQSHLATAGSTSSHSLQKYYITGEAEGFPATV", "assay": "qHTS assay for small molecule agonists of estrogen receptor alpha signaling (AID 588514; calls by dose curve)", "in_short": "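Reporter-gene assay. […] controls beta-lactamase in HEK 293 GripTite cells; after 18 hrs with compound, CCF4 substrate is added for 2 hrs and fluorescence is read.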"}, "[14]": {"molecular_target": "Bile acid receptor (Homo sapiens) (UniProt Q96RI1)", "sequence (Q96RI1 whole entry, looked up)": "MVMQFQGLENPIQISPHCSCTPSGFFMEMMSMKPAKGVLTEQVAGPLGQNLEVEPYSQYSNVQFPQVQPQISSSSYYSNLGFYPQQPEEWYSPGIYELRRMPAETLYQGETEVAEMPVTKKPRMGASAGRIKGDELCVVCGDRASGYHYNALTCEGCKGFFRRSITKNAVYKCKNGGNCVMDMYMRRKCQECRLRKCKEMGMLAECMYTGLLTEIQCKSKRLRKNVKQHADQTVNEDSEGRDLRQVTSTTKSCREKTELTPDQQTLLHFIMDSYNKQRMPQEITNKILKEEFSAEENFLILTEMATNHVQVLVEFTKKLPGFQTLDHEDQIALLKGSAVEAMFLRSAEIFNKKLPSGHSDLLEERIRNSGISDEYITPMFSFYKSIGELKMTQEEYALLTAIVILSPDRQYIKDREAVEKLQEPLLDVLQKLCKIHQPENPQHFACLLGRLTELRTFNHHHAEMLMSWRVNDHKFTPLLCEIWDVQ", "assay": "qHTS assay for small molecule agonists of farnesoid X receptor signaling (AID 588527; calls by dose curve)", "details": "HEK293T FXR-UAS-bla, beta-lactamase ratio, 16 h; stronger effect = higher value", "in_short": "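FXR-UAS-bla HEK293T cells (10% dialyzed FBS) preincubated 5-7 h at 37 C, then compounds at up to 92 uM for 16 h at 37 C. CCF4 beta-lactamase read-out after 2 h RT. Normalized to chenodeoxycholic acid (100 uM) and DMSO; Hill fit gave EC50 and efficacy.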"}, "[15]": {"assay": "qHTS assay for small molecule antagonists of peroxisome proliferator-activated receptor delta signaling (AID 588535; active = well fitted inhibition curve with a large enough effect in the signal ratio, with a control signal flat, not every such curve was filed as active; the % refers to the signal ratio)", "details": "HEK293T PPARd-UAS-bla, beta-lactamase FRET ratio, 18 h; 460 nm channel", "in_short": "(§2)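 GeneBLAzer PPAR-delta-UAS-bla HEK293T cells in medium with 2% charcoal/dextran FBS were preincubated 5 hrs at 37 C, then given compounds, incubated 18 hrs at 37 C, and read by CCF4 beta-lactamase fluorescence; IC50 from Hill fits.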"}, "[16]": {"molecular_target": "Peroxisome proliferator-activated receptor delta (Homo sapiens) (UniProt Q03181)", "sequence (Q03181 whole entry, looked up)": "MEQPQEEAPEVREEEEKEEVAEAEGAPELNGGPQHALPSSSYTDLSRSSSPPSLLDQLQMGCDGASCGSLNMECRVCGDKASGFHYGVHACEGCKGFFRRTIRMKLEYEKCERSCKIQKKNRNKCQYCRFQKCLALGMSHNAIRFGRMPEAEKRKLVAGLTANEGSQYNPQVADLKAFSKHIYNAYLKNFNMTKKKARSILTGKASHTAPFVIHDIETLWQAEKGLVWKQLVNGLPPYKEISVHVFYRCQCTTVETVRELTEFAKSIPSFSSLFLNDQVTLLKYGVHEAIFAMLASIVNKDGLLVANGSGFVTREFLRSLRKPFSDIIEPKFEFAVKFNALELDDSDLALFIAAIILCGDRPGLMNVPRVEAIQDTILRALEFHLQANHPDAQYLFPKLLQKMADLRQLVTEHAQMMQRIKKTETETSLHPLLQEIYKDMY", "assay": "qHTS assay for small molecule antagonists of peroxisome proliferator-activated receptor delta signaling (AID 588535)", "in_short": "as §2"}, "[17]": {"molecular_target": "Dual specificity protein kinase CLK4 (Homo sapiens) (UniProt Q9HAZ1)", "sequence (Q9HAZ1 whole entry, looked up)": "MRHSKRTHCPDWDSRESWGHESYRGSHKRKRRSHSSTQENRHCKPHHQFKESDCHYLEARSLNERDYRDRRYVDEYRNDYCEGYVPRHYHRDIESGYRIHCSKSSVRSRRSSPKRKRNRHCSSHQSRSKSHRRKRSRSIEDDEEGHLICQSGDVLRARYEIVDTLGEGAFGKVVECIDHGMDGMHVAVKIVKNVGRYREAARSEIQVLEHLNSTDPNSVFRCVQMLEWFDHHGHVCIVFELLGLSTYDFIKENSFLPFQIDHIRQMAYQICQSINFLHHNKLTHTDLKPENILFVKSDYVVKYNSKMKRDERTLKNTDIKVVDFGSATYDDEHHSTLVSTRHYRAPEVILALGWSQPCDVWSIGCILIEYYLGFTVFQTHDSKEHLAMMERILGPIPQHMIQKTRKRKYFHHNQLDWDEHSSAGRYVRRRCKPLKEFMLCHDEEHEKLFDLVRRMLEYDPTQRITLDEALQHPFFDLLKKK", "assay": "qHTS Assay for Inhibitors of CDC-like Kinase 4 (Kinase-Glo Assay) (AID 1770)", "in_short": "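Readout: Kinase-Glo luminescence from ATP left after a 4.5 h room-temperature reaction of 25 nM Clk4 with 100 uM RS peptide and 1 uM ATP (final). Buffer: 25 mM Tris pH 7.5, 10 mM MgCl2.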"}, "[18]": {"molecular_target": "Dual specificity protein kinase CLK4 (Homo sapiens) (UniProt Q9HAZ1)", "assay": "qHTS Assay for Inhibitors of CDC-like Kinase 4 (ADP-FP Assay) (AID 1795)", "in_short": "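FP readout: Orange Transcreener ADP2 tracer (4 nM) plus ADP antibody, read after 30 min at room temperature. Kinase step: 6.25 nM Clk4, 100 uM RS peptide, 1 uM ATP, pH 7.5, 1 h.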"}, "[19]": {"assay": "Viability counterscreen for agonist of constitutive androstane receptor (CAR) against the NCATS DSHEA and TCM libraries (AID 1794838)", "in_short": "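Viability by CellTiter-Fluor fluorescence, 405/540 nm, after 1 h at 37C. HepG2-CYP2B6-hCAR cells were exposed 24 h to test substances in presence of 0.75 uM PK11195 (final).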"}, "[20]": {"assay": "HepG2 viability counterscreen (readout 2: ATP content) against the NCATS DSHEA and TCM libraries (AID 1794840)", "in_short": "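1,000 HepG2 cells/well, 4 h attach; compounds ~24 h, 37C/5% CO2. Readout 1: GF-AFC 25 uM final, 30 min, fluorescence 380/510 nm. Readout 2: CellTiter-Glo, 30 min RT, luminescence.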"}}, "note": "Values joined by “and” are separate entries in the source; they are usually repeats but may differ in a detail not shown here. Equal values may be shown once. Inconclusive results are not listed. Entries that show only a call come without a potency. Active and inactive are the calls of the source. Unless noted, calls come from the whole dose curve; as a rule, active = well fitted curve in the direction sought with a large enough effect; inconclusive = small, poorly fitted or top-dose-only effect, or another doubt; inactive = no such curve, though single readings can be large; an effect the other way counts as inactive or inconclusive.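 Throughout, for max response: cells co-treated with a PPAR-delta agonist as stimulator during compound exposure.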", "data": [{"compound": "CCc1c(C(=O)OC)ncc2[nH]c3cc(OC)c(OC)cc3c12", "values": [{"measurement": "outcome", "setting": "[1]", "result": "inactive"}, {"measurement": "Potency", "setting": "[2]", "result": "5.62 µM (active)"}, {"measurement": "Potency", "setting": "[3]", "result": "inactive"}, {"measurement": "outcome", "setting": "[4]", "result": "inactive"}, {"measurement": "outcome", "setting": "[5]", "result": "inactive"}, {"measurement": "outcome", "setting": "[6]", "result": "inactive"}, {"measurement": "outcome", "setting": "[7]", "result": "inactive"}, {"measurement": "outcome", "setting": "[8]", "result": "inactive"}]}, {"compound": "CC1=NCCc2c1[nH]c1cc(O)ccc21", "values": [{"measurement": "activity change, negative = inhibition", "setting": "[9]", "result": "251% [at 30.8 µM] (inactive)"}, {"measurement": "Potency", "setting": "[10]", "result": "12.6 µM (active)"}]}, {"compound": "CNC(=O)O/N=C/C(C)(C)SC", "values": [{"measurement": "Potency", "setting": "[11]", "result": "inactive"}, {"measurement": "Potency", "setting": "[12]", "result": "inactive"}, {"measurement": "Potency", "setting": "[13]", "result": "inactive"}, {"measurement": "activation", "setting": "[14]", "result": "1.35% (inactive) and 5.69% (inactive) and 1.03% (inactive)"}, {"measurement": "max response", "setting": "[15]", "result": "-48.7% and -22%"}, {"measurement": "Potency", "setting": "[16]", "result": "inactive"}]}, {"compound": "CN1CCN(c2ncc3ncc(=O)n(C)c3n2)CC1", "values": [{"measurement": "outcome", "setting": "[17]", "result": "inactive"}, {"measurement": "outcome", "setting": "[18]", "result": "inactive"}]}, {"compound": "CC(C)[C@@]1(NC(=O)[C@@H]2C[C@@H]3c4cccc5[nH]cc(c45)C[C@H]3N(C)C2)O[C@@]2(O)C3CCCN3C(=O)[C@H](Cc3ccccc3)N2C1=O", "note": "(stereo not given in full)", "values": [{"measurement": "outcome", "setting": "[8]", "result": "inactive"}]}, {"compound": "COc1cc2c(cc1O)CC1c3c(cc(O)c(OC)c3-2)CCN1C", "note": "(stereo not given)", "values": [{"measurement": "outcome", "setting": "[19]", "result": "inactive"}, {"measurement": "outcome", "setting": "[20]", "result": "inactive"}]}, {"compound": "C=CCc1ccc2c(c1)OCO2", "values": [{"measurement": "Potency", "setting": "[12]", "result": "inactive"}, {"measurement": "outcome", "setting": "[19]", "result": "inactive"}, {"measurement": "outcome", "setting": "[20]", "result": "inactive"}]}, {"compound": "Clc1ccccc1-c1cncnc1NCCc1cnc[nH]1", "values": [{"measurement": "outcome", "setting": "[17]", "result": "inactive"}, {"measurement": "outcome", "setting": "[18]", "result": "inactive"}]}, {"compound": "O=C(OC1CCN(CCCl)CC1)C(c1ccccc1)c1ccccc1", "values": [{"measurement": "outcome", "setting": "[1]", "result": "inactive"}, {"measurement": "Potency", "setting": "[2]", "result": "2.51 µM (active)"}, {"measurement": "Potency", "setting": "[3]", "result": "inactive"}, {"measurement": "outcome", "setting": "[4]", "result": "inactive"}, {"measurement": "outcome", "setting": "[5]", "result": "inactive"}, {"measurement": "outcome", "setting": "[6]", "result": "inactive"}, {"measurement": "outcome", "setting": "[7]", "result": "inactive"}, {"measurement": "activity change, negative = inhibition", "setting": "[9]", "result": "-43.6% [at 30.8 µM] (inactive)"}, {"measurement": "activation", "setting": "[10]", "result": "-1.7% [at 30.8 µM] (inactive)"}]}, {"compound": "ClC1=C(Cl)C2(Cl)C3C(Cl)C=CC3C1(Cl)C2(Cl)Cl", "note": "(stereo not given)", "values": [{"measurement": "max response", "setting": "[15]", "result": -19.5, "unit": "%"}, {"measurement": "Potency", "setting": "[16]", "result": "inactive"}]}, {"compound": "C/C=C/c1ccc2c(c1)OCO2", "values": [{"measurement": "Potency", "setting": "[11]", "result": "inactive"}]}, {"compound": "O=S1OCC2C(CO1)C1(Cl)C(Cl)=C(Cl)C2(Cl)C1(Cl)Cl", "note": "(stereo not given)", "values": [{"measurement": "Potency", "setting": "[13]", "result": "1.41 µM (active)"}, {"measurement": "activation", "setting": "[14]", "result": "2.02% (inactive)"}]}]}
